High-throughput results deposited in PubChem BioAssay by National Center for Advancing Translational Sciences (NCATS).
MARV entry inh – qHTS for Inhibitors of binding or entry into cells for Marburg Virus. AID 720532, 2013. Marburg virus pseudotype entry/binding inhibition, cell-based. Potency, µM (titrated, usually from 49.2 µM), usual class: inhibitors. hit rate 6.5% among 18,000
LASV entry inh – qHTS for Inhibitors of binding or entry into cells for Lassa Virus; AID 720533, 2013; Lassa virus pseudotyped entry inhibition, cell-based qHTS; Potency, µM (highest dose often 49.2 µM), most hits filed as inhibitors; hit rate 4.1% among 18,000
Of the large screens only hits and unclear results are named; the others gave an inactive call; ! = not active in a repeat. An excerpt weighted towards active compounds, which were near 8.6% of everything screened. Calls follow the shape of the full dose curve; tested in HEK293 cells.

CC(C)OC(=O)[C@H](C)NC(=O)N1CCc2nc(COc3ccccc3)c3c(c2C1)CO[C@@H](C)C3	none
O=C(c1ccc(C(F)(F)F)cc1)N1CCC(=O)N([C@H](COCc2ccc(Cl)cc2)Cc2ccccc2)CC1	MARV entry inh inconclusive, LASV entry inh 28µM
COC(=O)[C@@]1(C=C2c3ccc(F)cc3[C@@H](OC)[C@@H]2C)[C@@H]2c3ccccc3O[C@@H]21	MARV entry inh inconclusive
CC1CCC2(OC1)OC1CC3C4CC[C@@H]5CC(O)CC[C@@]5(C)C4CC(=O)[C@]3(C)C1C2C (some centres undefined)	none
COCOc1ccc(Br)cc1C(=O)C=Cc1ccc2c(c1)OCO2	none
NC(=NCc1ccccc1)NC(=O)c1nc(Cl)c(N)nc1N	MARV entry inh 25µM!, LASV entry inh inconclusive
COc1ccc(CCNC(=O)C(=O)c2c[nH]c3ccccc23)cc1	LASV entry inh 3.55µM
COc1cc2c(cc1OC)C(=O)C(CC1CCN(Cc3ccccc3)CC1)C2 (centres undefined)	MARV entry inh inconclusive
CC(=O)OC[C@H]1O[C@H](CCON=C(C)CCN2CCCc3nc(C)c(C)cc32)C=C[C@H]1OC(C)=O	none
CN1CC(CNC(=O)OCc2ccccc2)CC2c3cccc4c3c(cn4C)CC21 (centres undefined)	MARV entry inh 10µM, LASV entry inh inconclusive
COc1cc2ncnc(Nc3cccc(Br)c3)c2cc1OC	none
Clc1ccc2c(c1)CCc1cccnc1C2=C1CCNCC1	MARV entry inh 10µM, LASV entry inh 25µM
CC(=O)c1ccc(-c2c(C)cc3oc(=O)cc(-c4ccccc4)c3c2C)cc1	LASV entry inh inconclusive
C=CCN1C(=O)[C@]2(O[C@H](C)CC3=CCCC32)c2c(Br)cccc21 (some centres undefined)	none
COc1cc(-c2c(OC)cccc2OC)cc2c1OCCN(C(=O)CCn1nc(C)cc1C)C2	none
CN1CCN(c2ccc(Nc3c4ccccc4nc4ccccc34)cc2)CC1	MARV entry inh 2µM, LASV entry inh inconclusive
Nc1nc(=S)c2ncn([C@H]3O[C@@H](CO)[C@@H](O)[C@@H]3O)c2[nH]1	MARV entry inh 2µM, LASV entry inh inconclusive
C[C@@H]1N[S+](=O)([O-])c2ccc(F)cc2O[C@H]1c1ccccc1	MARV entry inh inconclusive
CCCCCCC#C[C@@H]1C=C[C@H](OC(=O)OCC)[C@@H](COC(=O)OCC)O1	none
O=C1CCCC=C1C(O)CCOCc1ccccc1 (centres undefined)	none
CCCCCCCCCCCCC(=O)N1CCCC[C@H]1CNC(=O)[C@@H](N)CCCCN	MARV entry inh 28.2µM
COc1cc(C(CC2=C(c3ccccc3)Cc3ccccc32)NC(=O)C(F)(F)F)cc(OC)c1OC (centres undefined)	none
COC(=O)C1=C(C(=O)OC)[C@@H]2N(C)c3ccccc3[C@@]23CCC(=O)N(CC(C)C)C3=N1	none
COc1cc(SC)ccc1C(=O)N1CCC(Cc2ccccc2)CC1	LASV entry inh 11.2µM
O=[N+]([O-])c1ccc(-c2nc(-c3ccc(F)cc3)c(-c3ccncc3)[nH]2)cc1	MARV entry inh 11µM
CCC(=O)O[C@]1(C(=O)CCl)[C@@H](C)C[C@H]2[C@@H]3CCC4=CC(=O)C=C[C@]4(C)[C@@]3(F)[C@@H](O)C[C@@]21C	MARV entry inh inconclusive
COC(=O)[C@H]1[C@H]2C[C@@H]3c4[nH]c5ccccc5c4CCN3C[C@H]2C[C@@H](OC(=O)c2cc(OC)c(OC)c(OC)c2)[C@@H]1OC	MARV entry inh inconclusive, LASV entry inh 3.5µM
CC(=O)C1=C(C)N(Cc2ccccc2)C(=O)NC1c1cccc(C(F)(F)F)c1 (centres undefined)	none
CC(CCN1CCc2nc(-c3ccccc3)c(-c3ccccc3)cc2C1)=NOC[C@@H](O)[C@H]1O[C@@H]2OC(C)(C)O[C@H]2[C@@H]1O	none
NC(=O)c1ncn(C2OC(CO)C(O)C2O)c1N (centres undefined)	none
Cc1[nH]cnc1C[C@H]1CCc2c(C)c3ccccc3n2C1=O	MARV entry inh inconclusive
CC(CN1c2ccccc2Sc2ccccc21)N(C)C (centres undefined)	MARV entry inh 12.6µM, LASV entry inh 31.6µM!
COc1ccc([C@H]2Sc3ccccc3N(CCN(C)C)C(=O)[C@H]2OC(C)=O)cc1	LASV entry inh inconclusive
CC1=CC[C@@H](COc2ccccc2)O[C@@]2(C1)C(=O)N(CC1CC1)c1ccccc12	none
CCCCCCCCN[C@@H](C)[C@H](O)c1ccc(SC(C)C)cc1	MARV entry inh 11.2µM
CCN1C(=S)NC(c2cccc(F)c2)C(C(=O)OC)=C1C (centres undefined)	none
CO/N=C(\C(=O)N[C@@H]1C(=O)N2C(C(=O)O)=C(CSc3nnnn3C)CS[C@H]12)c1csc(N)n1	none
CN1CCCC(CN2c3ccccc3Sc3ccccc32)C1 (centres undefined)	MARV entry inh 11.2µM, LASV entry inh 28.2µM
OC[C@H]1O[C@H](c2ccccc2)C=C[C@H]1OCc1cccc(Br)c1	none
Cc1ccccc1CN1[C@H](C)[C@@H](c2ccccc2)Oc2c(Cl)cccc2S1(=O)=O	none
CCCNC(=O)OC[C@H]1O[C@H](CCON=C2C[C@@H](O)[C@@H](O)[C@@H]3[C@H]4C(=O)N(CC)C(=O)[C@@H]4CC[C@H]23)C=C[C@H]1Oc1ccc(OC)cc1	none
CC(=O)C1CCC2C3CCC4CC(O)CCC4(C)C3CC(O)C12C (centres undefined)	none
CCN(CCCc1ccccc1)CCCc1ccccc1	MARV entry inh 8.9µM, LASV entry inh inconclusive
CN(C)CC/C=C1/c2ccccc2Sc2ccc(Cl)cc21	MARV entry inh 18µM, LASV entry inh inconclusive
Cc1ccc(C(=O)NC2CCCCC2)cc1-c1ccc(C(=O)NCC2CC2)cc1	none (no result: LASV entry inh)
COc1cccc([C@@H]2Oc3ccc(Br)cc3C(=O)[C@@H]2OC(=O)N[C@H]2CCCc3ccccc32)c1	none
COc1cccc(Nc2nccc(-c3cnn4ncccc34)n2)c1	MARV entry inh 0.32µM, LASV entry inh inconclusive
COc1cccc([C@@H]2Oc3ccc(Br)cc3C[C@@H]2OC(=O)N[S+](=O)([O-])c2ccc(C)cc2)c1	none
Cc1cc2c(c(=O)n1Cc1ccccc1)[C@H]1O[C@](CCCCN3C(=O)c4ccccc4C3=O)(Cc3c1ccc1ccccc31)O2	none
OC(C#CCN1CCCC1)(c1ccccc1)c1ccccc1	none
COCc1cc2cc3c(cc2c2c(C(=O)OC)c(C(=O)OC)c(C(=O)OC(C)(C)C)n12)OCO3	none (no result: LASV entry inh)
C=CC[C@]1(C(=O)OC)C=C[C@H](C)[C@@H](c2ccccc2)N1C(=O)C(F)(F)F	none
COC(=O)C1=C(C(=O)OC)[C@@H]2Nc3ccccc3[C@@]23C[C@@H](C(=O)OC)N(C(=O)Nc2ccc(C(F)(F)F)cc2)C3=N1	none
CC(C)CON=C1C[C@@H](O)[C@@H](O)[C@@H]2[C@H]3C(=O)N(C4CCCCC4)C(=O)[C@@H]3CC[C@H]12	MARV entry inh inconclusive
CCN(CC)CCO[C@H]1CC[C@@]2(C)C(=CC[C@@H]3[C@H]2CC[C@]2(C)C(=O)CC[C@H]32)C1	MARV entry inh 12.6µM
CC[C@@H](C)[C@H](NS(=O)(=O)c1ccc(F)cc1Br)C(=O)OC	none
COc1c(C=O)c(O)cc2c1C(=O)c1ccccc1C2=O	none
CC(=O)c1ccc2c(c1)N(CCCN(C)C)c1ccccc1S2	MARV entry inh inconclusive
CCCCCC(=O)N1C[C@@H](O)[C@H](n2cc(-c3ccc(F)cc3)nn2)C[C@H]1c1ccccc1	none
COc1cc(CN2CCN(CCCSc3cc(C(C)(C)C)c(O)c(C(C)(C)C)c3)CC2)cc(OC)c1OC	MARV entry inh 2.8µM, LASV entry inh 20µM
CCc1cc(OC)c(C[C@H](C)N)cc1OC	MARV entry inh inconclusive
C=CCN1CCC2(C)c3cc(O)ccc3CC1C2C (centres undefined)	MARV entry inh inconclusive
CCC12C=C(C=Cc3ccccc3)C(CC)(C1)C(c1ccccc1)CC2=O (centres undefined)	none
O=C(O)c1cc(O)c2c(c1)C(=O)c1cccc(O)c1C2=O	MARV entry inh 13µM
CN(C)CCCN1c2ccccc2Sc2ccccc21	MARV entry inh 7.1µM, LASV entry inh inconclusive
